Several values for one entry are separate records, joined by “and”; a condition that tells them apart may be missing. Equal values may be shown once.
Test: JC-1 mitochondrial signal, unstimulated myeloma cells – cell-based, JC-1 fluorescence, RPMI8226, 24 h, 100 nL compound, profiling panel (AID 1169); also: test concentration not given here
Conditions: JC-1 mitochondrial potential fluorescence, higher = more signal
CC(=O)OC[C@H]1O[C@H](C#CC(C)(C)C)C=C[C@@H]1OC(C)=O gave a z-score of -0.776.
In the case of COc1ccc(O[C@H]2C=C[C@@H](c3ccccc3)O[C@@H]2COC(=O)CCC(C)=NO[C@H](C)c2cn([C@H](CO)Cc3ccccc3)nn2)cc1, the z-score was 0.0444 and -0.196.
In the case of CCCC[C@@H]1CN2[C@H](c3ccc(Br)cc3)[C@@H](C)CC[C@H]2C(=O)O1, the z-score was -0.187 and -0.361.
With CC(CO)N1C(=O)[C@@H]2C3C(=O)OCCC=C[C@H]3OC23C=CCN(C(C)(C)C)C(=O)[C@@H]13 (stereo not given in full) the z-score was 0.914 and -0.0183.
For C=CCN(C(=O)C1N(CCOCCO)C(=O)C2C(C(=O)O)C3C=CC21O3)C(C)(C)C (stereo not given), the z-score was -0.691 and 0.591.
C[C@@H](ON=C1[C@H]2CCn3c(=O)n(-c4ccccc4)c(=O)n3[C@H]2[C@H](O)[C@@H]2O[C@H]12)c1cn([C@H](CO)Cc2ccccc2)nn1 gave a z-score of -0.334.
For CO[C@H]1COC(=O)CC=C[C@H](C)[C@H](OC)COC(=O)[C@@H](C)COC(=O)CC=C[C@@H]1C, the z-score was -0.429 and 0.0879.
For COC(=O)[C@H](C)NC(=O)CCC1CC(OC(=O)NCCc2ccc(F)cc2)CC2(CCCC(COC(=O)NCCCN3CCCC3=O)O2)O1 (stereo not given in full), the z-score was -0.405.
For CCOC(=O)[C@@H]1CC2O[C@]23C[C@@H]1C(=O)N1CCC[C@@H]1[C@H]3O[Si](C)(C)C(C)(C)C (stereo not given in full), the z-score was -0.387 and -0.407.
For C[C@@H]1CC[C@H]2C(=O)O[C@H](CN=[N+]=[N-])CN2[C@H]1c1ccc(Br)cc1, the z-score was -0.867 and 0.0245.
With O=c1n(-c2ccccc2)c(=O)n2n1CC[C@@H]1C(=NOC[C@@H](O)COCc3ccco3)[C@H]3O[C@H]3[C@@H](O)[C@@H]12 the z-score was -0.135 and 0.0289.
Compound C=C(C)C(=O)OC[C@@H]1CN2[C@@H](CC[C@@H](C)[C@@H]2c2ccc(Br)cc2)C(=O)O1 has a z-score of -0.28.
CCCNC(=O)OC[C@H]1O[C@H](CCON=C(C)CCC(=O)OC[C@H]2O[C@H](C#Cc3ccccc3)C=C[C@@H]2Oc2ccc(C)cc2)C=C[C@@H]1Oc1ccc(OC)cc1 gave a z-score of 0.15.
With C=C[C@@H](OC)[C@H](O)c1ccc(O)c(F)c1 the z-score was 0.498 and -0.363.
In the case of COCn1c2ccccc2c2nnc(C(C)=O)nc21, the z-score was -0.79 and -0.473.
In the case of CC[C@@H]1C(Sc2ccccc2)C(C(=O)O)[C@H](c2ccc(C)cc2)N1S(=O)(=O)c1ccc(C)cc1 (stereo not given in full), the z-score was 0.296 and -0.369.
In the case of C=CCN(C(=O)C(c1cccs1)N(C(=O)/C=C\C(=O)O)c1c(Cl)cccc1CO)c1ccc(OC)cc1 (stereo not given), the z-score was -0.74 and -0.0886.
With CO[C@@H]1COC(=O)[C@H](Cc2ccccc2)NC(=O)CC=C[C@@H](C)[C@H](OC)COC(=O)[C@@H](C)NC(=O)CC=C[C@H]1C the z-score was 0.645 and -0.266.
In the case of CCOC(=O)[C@@H]1CC=C2CC1C(=O)N1CCC[C@@H]1[C@H]2O[Si](C)(C)C(C)(C)C (stereo not given in full), the z-score was -0.0804 and 0.132.
In the case of C[C@@H](c1ccccc1)N1C(=O)[C@H]2[C@H]3[C@H](O)[C@H](O)CC(=O)[C@@H]3CC[C@H]2C1=O, the z-score was -0.438.
For C[C@@H]1CC[C@H]2C(=O)NC[C@@H](O)CN2[C@H]1c1ccc(Br)cc1, the z-score was -0.606 and 0.0684.
For CC(C)[Si]1(C(C)C)OCc2cc(CCCc3cc4c(c(CCc5ccccc5)n3)[Si](C(C)C)(C(C)C)OC4)nc(CCc3ccccc3)c21, the z-score was -0.152 and 1.02.
Cc1cc2c(nc1C)CCCN2CC(C)ON=C[C@@H](C)[C@H](OCc1ccccc1)C(C)C (stereo not given in full) showed a z-score of 0.708.
For C=CCN(C(=O)C(c1cccs1)N(C(=O)/C=C\C(=O)O)c1ccc(CCO)cc1)C(C)(C)C (stereo not given), the z-score was 0.185 and 0.0345.
In the case of C=C[C@@H](OC)[C@H](O)c1ccc(OCCO)cc1, the z-score was -0.982 and -0.69.
For C=CCN(C(=O)C(c1cccs1)N(CCOCCO)C(=O)/C=C\C(=O)O)c1ccc(OC)cc1 (stereo not given), the z-score was -0.0898 and 0.302.
With C=C[C@@H](C)[C@H](O)c1ccc(O)c2ccccc12 the z-score was -0.333 and -0.269.
In the case of C[C@@H]1CN2[C@@H](CC[C@@H](C)[C@@H]2c2ccc(Br)cc2)C(=O)O1, the z-score was 0.05 and 0.203.
In the case of C=CCN(C(=O)C1N(c2ccc(CCO)cc2)C(=O)C2C(C(=O)O)C3C=CC21O3)c1ccc(OC)cc1 (stereo not given), the z-score was -0.0146 and 0.609.
With C=C[C@H](C)[C@@H](O)c1ccc(OCCO)cc1 the z-score was -0.961 and 0.99.
With C=CCN(C(=O)C(c1cccs1)N(CCOCCO)C(=O)/C=C\C(=O)O)C(C)(C)C (stereo not given) the z-score was 0.28 and -0.0177.
For COC(=O)C1=C(C)N(Cc2ccccc2)[C@]23O[C@](C(=O)OC)(C(=O)N2[C@@H]1c1ccccc1)[C@@H](c1ccccc1)[C@@H]3C(=O)c1ccccc1, the z-score was 0.535 and -0.253.
In the case of C=CCN(CCCC)C(=O)C1N(C(C)(C)CO)C(=O)C2C(C(=O)O)C3C=CC21O3 (stereo not given), the z-score was 0.354 and 0.826.
Cc1ccc(S(=O)(=O)N[C@H]2COC(=O)[C@@H](C)COC(=O)[C@H](C)NC(=O)CC=C[C@H]2C)cc1 showed a z-score of -0.137.
With Cc1ccc(S(=O)(=O)OC[C@@H]2CN3[C@@H](CC[C@@H](C)[C@@H]3c3ccc(Br)cc3)C(=O)O2)cc1 the z-score was -0.883 and -0.68.
With COC(=O)C1=C(C)N(Cc2ccccc2)C2=C(C(=O)c3ccccc3)[C@H](c3ccccc3)[C@@](O)(C(=O)OC)C(=O)N2[C@@H]1c1ccccc1 the z-score was -0.639 and -0.349.
In the case of C=CCN(Cc1ccccc1)C(=O)C(c1cccs1)N(C(=O)/C=C\C(=O)O)c1ccc(CCO)cc1 (stereo not given), the z-score was 0.648 and 0.272.
Work on CCOC(=O)[C@H](Cc1ccccc1)NC(=O)CCC1CC(OC(=O)NCc2cccc3ccccc23)CC2(CCCC(COC(=O)NCCCN3CCCC3=O)O2)O1 (stereo not given in full) yielded a z-score of -0.195.
With COC(=O)c1c2oc(c1C(=O)OC)C(=O)N[C@@H](Cc1ccccc1)Cn1cc(nn1)C1(CCCCC1)NC(=O)N[C@H](CO)CC2 the z-score was -0.0874 and -0.0745.
In the case of C=CCN(CCCCC)C(=O)C1N(c2ccc(CCO)cc2)C(=O)C2C(C(=O)O)C3C=CC21O3 (stereo not given), the z-score was 0.647 and 0.562.
